According to PubChem BioAssay AID504430 (National Center for Advancing Translational Sciences (NCATS), 2011):
This is one part of the list. Active and inactive are the calls of the source.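 The calls were made as follows: active = compounds that block the splicing kinase Clk1 enough to give a fitted half-inhibition concentration; inactive = the rest.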

Target: Dual specificity protein kinase CLK1 (Homo sapiens) (UniProt P49759)
Assay: Kinase Inhibition Study on Inhibitors of CDC-like Kinase 1 (Reaction Biology data)
Conditions: recombinant Clk1 kinase assay, 10 uM ATP
Source text: NIH Molecular Libraries Probe Production Centers Network [MLPCN] NIH Chemical Genomics Center [NCGC] MLPCN Grant: 1R03MH084827-01 Assay Submitter (PI): Tom Misteli NCGC Assay Overview: Alternative splicing of pre-mRNAs plays a major role in the regulation of eukaryotic gene expression. Alternative splicing is now thought to be one of the primary reasons for the complexity of higher organisms leading to an average of three protein isoforms per gene. Aberrant splicing can lead to a number of diseases and is known to play a role in rare genetic diseases such as progeria syndrome. Hutchinson-Gilford Progeria Syndrome (HGPS) is a pediatric premature aging disease caused by a spontaneous mutation in the lamin A/C (LMNA) gene due to a single point mutation in the lamin A gene effecting 1 in 4 million people. To identify both specific splicing modulators of the lamin A gene as well as general splicing modulators, a cell-based HTS assay was developed using a minigene reporter system (AIDs, 1459 & 1487). […] This AID summarizes the characterization of lead compounds in Clk1.
All kinase reactions were performed using 10 uM ATP in the assay. 100% activity was taken from kinase reactions with DMSO alone (the vehicle used for compound stock solutions).

Dual specificity protein kinase CLK1 (Homo sapiens), sequence (P49759 whole entry, looked up): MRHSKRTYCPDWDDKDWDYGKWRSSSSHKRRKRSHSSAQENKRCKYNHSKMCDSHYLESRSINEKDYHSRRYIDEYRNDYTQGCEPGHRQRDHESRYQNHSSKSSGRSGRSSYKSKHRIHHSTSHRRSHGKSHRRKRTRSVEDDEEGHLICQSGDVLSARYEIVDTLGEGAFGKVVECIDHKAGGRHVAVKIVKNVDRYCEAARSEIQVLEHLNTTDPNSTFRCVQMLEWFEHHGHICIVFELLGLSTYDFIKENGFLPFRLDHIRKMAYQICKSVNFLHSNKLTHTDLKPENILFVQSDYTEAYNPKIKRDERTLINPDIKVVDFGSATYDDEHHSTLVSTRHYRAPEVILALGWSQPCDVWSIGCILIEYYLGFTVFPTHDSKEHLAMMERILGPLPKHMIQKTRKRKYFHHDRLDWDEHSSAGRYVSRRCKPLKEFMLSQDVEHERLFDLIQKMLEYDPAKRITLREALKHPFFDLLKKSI

Structure (SMILES) | Potency
c1nc(N2CCOCC2)c2cc(-c3ccc4c(c3)OCO4)ccc2n1 | 1.11 µM (active)
CN(Cc1cncn1C)c1ncnc2ccc(-c3ccc4c(c3)OCO4)cc12 | 2.8 µM (active)
CC(Nc1ncnc2ccc(-c3ccc4c(c3)OCO4)cc12)c1ccco1 (stereo not drawn) | 5.75 µM (active)
